From PMC4336329 (PLoS ONE, 2015) come the findings set out here.

In all, about 310,000 compounds went through this assay and about 14,000 (4.5%) showed an effect of 50% or more. The effect is printed as a negative number. This is one part of a sample in which strong results are shown more often than they occur.
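Note: peak tail current of the secondary pulse compared with the same well before compound.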

The target in the assay is human ether-à-go-go-related gene (hERG) potassium channel (human, UniProt Q12809). Description: primary screen, population patch clamp on CHO cells stably expressing hERG; higher = less effect of the substance.
human ether-à-go-go-related gene (hERG) potassium channel, sequence (Q12809 whole entry, looked up): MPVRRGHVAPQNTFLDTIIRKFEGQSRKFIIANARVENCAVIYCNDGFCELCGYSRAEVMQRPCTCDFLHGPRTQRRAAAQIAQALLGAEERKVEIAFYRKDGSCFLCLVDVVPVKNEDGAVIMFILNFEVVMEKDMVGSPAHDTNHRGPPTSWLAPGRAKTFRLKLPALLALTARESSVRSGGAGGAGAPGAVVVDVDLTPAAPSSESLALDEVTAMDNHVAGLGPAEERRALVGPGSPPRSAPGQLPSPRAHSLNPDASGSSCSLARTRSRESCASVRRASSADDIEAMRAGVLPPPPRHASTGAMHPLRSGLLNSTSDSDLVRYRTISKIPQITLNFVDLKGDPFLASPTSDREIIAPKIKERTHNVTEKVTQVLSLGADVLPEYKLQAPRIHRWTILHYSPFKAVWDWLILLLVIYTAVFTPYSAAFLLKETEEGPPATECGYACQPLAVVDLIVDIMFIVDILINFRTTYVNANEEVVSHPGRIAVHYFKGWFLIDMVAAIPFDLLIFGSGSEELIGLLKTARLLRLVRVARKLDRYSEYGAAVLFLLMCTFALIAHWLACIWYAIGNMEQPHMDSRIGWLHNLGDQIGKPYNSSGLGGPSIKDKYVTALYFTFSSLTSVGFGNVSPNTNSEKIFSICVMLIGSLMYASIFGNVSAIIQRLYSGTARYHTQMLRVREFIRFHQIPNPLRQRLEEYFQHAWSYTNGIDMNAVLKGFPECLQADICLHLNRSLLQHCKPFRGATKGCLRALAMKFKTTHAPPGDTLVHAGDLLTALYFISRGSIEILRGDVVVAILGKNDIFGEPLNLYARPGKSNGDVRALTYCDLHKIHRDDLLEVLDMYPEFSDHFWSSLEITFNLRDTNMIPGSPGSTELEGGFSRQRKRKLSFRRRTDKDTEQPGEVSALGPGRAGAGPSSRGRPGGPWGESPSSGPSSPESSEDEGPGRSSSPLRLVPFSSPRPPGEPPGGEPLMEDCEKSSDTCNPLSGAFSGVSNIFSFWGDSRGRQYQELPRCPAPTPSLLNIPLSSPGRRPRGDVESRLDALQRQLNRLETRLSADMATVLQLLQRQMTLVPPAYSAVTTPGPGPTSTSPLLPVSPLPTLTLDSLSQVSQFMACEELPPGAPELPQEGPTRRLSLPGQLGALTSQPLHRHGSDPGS
With `CN1CCN(c2ccccc2NC(=O)c2ccc(N3CCCC3)c([N+](=O)[O-])c2)CC1`, the “hERG current change (%, negative = inhibition) at 10uM” value stood at -48.5%.
Regarding `O=C(Nc1cccc(S(=O)(=O)N2CCCC2)c1)c1ccc2c(=O)n3c(nc2c1)CCCCC3`, the “hERG current change (%, negative = inhibition) at 10uM” value was -57.1%.
`CCC1(CC)NC(=O)N(CC(=O)OC(C)C(=O)Nc2ccc(NC(C)=O)cc2)C1=O` (stereo not drawn): the “hERG current change (%, negative = inhibition) at 10uM” value is on record as 3.1%.
To `Cc1ccc(S(=O)(=O)Nc2c(C)nc3nc(C)[nH]n3c2=O)c(C)c1` belongs 10.3%; to `O=C(Cc1ccc([N+](=O)[O-])cc1)N1CCN(Cc2ccc3c(c2)OCO3)CC1`, -45.5%.
`Nc1nc2ccc(NC(=O)c3ccco3)cc2s1`: the “hERG current change (%, negative = inhibition) at 10uM” value was 11.7%.
Consider `COc1ccc(CCN2C(=O)c3cccc4cccc(c34)C2=O)cc1OC`, for which the “hERG current change (%, negative = inhibition) at 10uM” value is reported as 12.9%.
As for `CC(C)n1cc(CN2CCC(Oc3ccc(C(=O)N4CCCC4)cc3)CC2)cn1`, the “hERG current change (%, negative = inhibition) at 10uM” value worked out at -9.96%.
With `Cl.O=C(CN1CCCCCC1)Nc1ccc(Oc2ccccc2)cc1`, the “hERG current change (%, negative = inhibition) at 10uM” value is -78.6%.
To `CCOC(=O)CC1C(=O)NCCN1C(=O)Nc1ccc(Cl)cc1` (stereo not drawn) belongs 2.37%; to `COc1ccc(CNCCc2c(C)[nH]c3ccc(OC(F)(F)F)cc23)c(OC)c1.O=C(O)C(=O)O`, -51%; to `Nc1nc(CSc2ncn[nH]2)nc(Nc2ccc(F)cc2)n1`, 6.74%.
Consider `Cc1ccccc1/C=N\NC(=O)c1ccccc1-n1cccc1`, for which the “hERG current change (%, negative = inhibition) at 10uM” value amounted to 18.5%.
Turning to `CN1CCCC(OC(=O)c2cc(Cl)cc(Cl)c2)C1.Cl` (stereo not drawn), the “hERG current change (%, negative = inhibition) at 10uM” value is -43.4%.
To `CCOc1ccc(-c2cn[nH]c2N)cc1` belongs -5.03%; to `CCOC(=O)c1nn(C23CC4CC(CC(C4)C2)C3)c2c1C(=O)N(c1ccc(C)cc1)C2=O`, 20.3%; to `COc1ccc(C(=O)C2CCCN(C(=O)c3cccnc3OC)C2)cc1F` (stereo not drawn), -4.56%.
In the case of `CCOC(=O)CNC(=O)CSc1nc2cccnc2n1Cc1ccccc1`, the “hERG current change (%, negative = inhibition) at 10uM” value is reported as -53.9%.
The same measure for `CC(=O)Nc1nc(-c2ccccc2)nc(C)c1C(C)=O`: -5.89%; for `CCN(CC)CCN(Cc1cc2ccc(C)cc2[nH]c1=O)C(=O)NC1CCCCC1`: -73.1%.
Regarding `COc1ccc(S(=O)(=O)NC(C)CCc2ccccc2)cc1` (stereo not drawn), the “hERG current change (%, negative = inhibition) at 10uM” value is -3.49%.
Regarding `O=C(NC1CCN(C(=O)Nc2cccc(Cl)c2)CC1)C1CCCCC1`, the “hERG current change (%, negative = inhibition) at 10uM” value is 13.1%.
Regarding `O=C(O)c1cccc(OS(=O)(=O)c2cc(Br)ccc2Br)c1`, the “hERG current change (%, negative = inhibition) at 10uM” value was determined as -9.65%.
`CCOC(=O)N1CCN(C(=O)c2cccc(NC3=NC4CS(=O)(=O)CC4S3)c2)CC1` (stereo not drawn): the “hERG current change (%, negative = inhibition) at 10uM” value was 4.31%.
`CCN(Cc1ccncc1)C(=O)c1cc(COc2ccc(OC)cc2Cl)on1`: the “hERG current change (%, negative = inhibition) at 10uM” value is given as -22.6%.
Take `Cc1sc(-c2ccncc2)nc1OC(=O)c1cc(Cl)cc(Cl)c1`: the “hERG current change (%, negative = inhibition) at 10uM” value is recorded as 10.2%.
`O=C(NCc1nc2ccccc2[nH]1)C1=C[C@@H](c2ccccc2)C[C@@H](OCCCCO)O1`: the “hERG current change (%, negative = inhibition) at 10uM” value worked out at -46.5%.
As to `CC(C)CCNC(=O)CN(Cc1ccc2c(c1)OCO2)C(=O)CCC(=O)Nc1ccccn1`, the “hERG current change (%, negative = inhibition) at 10uM” value is reported as -70.7%.
In the case of `CCCn1c(=O)c(C(=O)NCc2ccccn2)c(O)c2ccccc21`, the “hERG current change (%, negative = inhibition) at 10uM” value is -11.1%.
To `CC(=O)Nc1ccc(NC(=O)c2cc([N+](=O)[O-])cc([N+](=O)[O-])c2)cc1` belongs 22.5%; to `Cn1cc(CN2CCC(n3nccc3NC(=O)c3ccccc3Cl)CC2)c2ccccc21`, -68.6%; to `COc1ccc(-n2c(=O)[nH]c3cc(C(=O)NCCc4ccc(OC)c(OC)c4)ccc3c2=O)c(OC)c1`, 18.5%.
Turning to `Cc1nn(CC2CCCCC2)c(N)c1-c1ccccc1`, the “hERG current change (%, negative = inhibition) at 10uM” value is on record as -12.2%.
Consider `O=C(C1CC1)N1CCN(c2ccc(F)cc2)CC1`, for which the “hERG current change (%, negative = inhibition) at 10uM” value is reported as 13%.
Take `COc1ccc2nc(C)cc(C(=O)O)c2c1`: the “hERG current change (%, negative = inhibition) at 10uM” value amounted to 0.7%.
The same measure for `COCCn1c(=NC(=O)c2nc3ccccc3s2)sc2cc(S(C)(=O)=O)ccc21`: -21%; for `O=C(c1ccc(Br)o1)N1CCN(c2ccc3nnc(-c4ccc(F)cc4)n3n2)CC1`: -46.4%.
Regarding `O=C1OC(C(=O)Nc2nccs2)Cc2ccccc21` (stereo not drawn), the “hERG current change (%, negative = inhibition) at 10uM” value is given as 12.7%.
On to `Cc1cccc(C)c1NC(=O)CSc1nnc(C)c(=O)[nH]1`, for which the “hERG current change (%, negative = inhibition) at 10uM” value is given as 15.1%.
The same measure for `CN1CCN(Cc2cn(C)c3ccccc23)CC1CCO` (stereo not drawn): 25.5%; for `O=C(CCc1nnc2n(Cc3ccccc3)c(=O)c3ccccc3n12)NCCN1CCOCC1`: -1.06%; for `O=[N+]([O-])c1ccccc1Oc1ccc(S(=O)(=O)N2CCOCC2)cc1`: -63.8%.
As for `CCOc1ccccc1CN1CCC(Oc2cccc(C(=O)NCCOC)c2)CC1`, the “hERG current change (%, negative = inhibition) at 10uM” value is given as -30.8%.
In the case of `CC(C)(C)NC(=O)COC(=O)c1ccccc1NC(=O)c1ccco1`, the “hERG current change (%, negative = inhibition) at 10uM” value is given as -7.06%.
To `O=C(CSc1nc2ccccc2c(=O)n1CCCN1CCOCC1)N1CCN(c2ccccc2)CC1` belongs -70.6%; to `O=S(=O)(Nc1ccccc1Cl)c1cc(NC(=S)NCCN2CCOCC2)ccc1Cl`, 14%; to `ON1C(c2ccc(Cl)cc2Cl)N(O)[C@H]2CCCC[C@H]21` (stereo partly drawn), -1.85%.
With `O=C(CC1C(=O)NCCN1Cc1cccc(F)c1F)NC1CCCCCC1` (stereo not drawn), the “hERG current change (%, negative = inhibition) at 10uM” value came out at -10.6%.
Turning to `COCc1ccc(C(=O)N(C)CC2CCCN(CCc3ccc(OC)cc3)C2)o1` (stereo not drawn), the “hERG current change (%, negative = inhibition) at 10uM” value was -69.5%.
The same measure for `COc1ccc(C[C@H]2CN3C(=NC[C@@H]3Cc3ccc(O)cc3)N2CCNC(=O)c2ccc(C)c(Br)c2)cc1`: -74.3%; for `O=C(Nc1ccnn1C1CCN(Cc2cccc(OCCO)c2)CC1)c1cccc(F)c1`: -12.3%.
`CC(OC(=O)c1cc(S(=O)(=O)N2CCOCC2)ccc1Br)C(=O)N1CCOCC1` (stereo not drawn): the “hERG current change (%, negative = inhibition) at 10uM” value is given as -12%.
To `Clc1ccc(CNc2nc(CN3CCOCC3)nc3scc(-c4ccccc4)c23)cc1` belongs -9.73%; to `COc1ccc(OCC(O)CNC(=O)Nc2cc(C)cc(C)c2)cc1` (stereo not drawn), 0.613%; to `Cc1ccc(OCc2nnc(SCC(=O)N3CCc4ccccc43)n2C)cc1`, 16.4%.
For the compound `COc1ccc(/C=C/C(=O)N2CC(C)OC(C)C2)cc1OC` (stereo not drawn), the “hERG current change (%, negative = inhibition) at 10uM” value is -11%.
Consider `COc1cccc(OC)c1C(=O)NC(C)CCc1ccccc1` (stereo not drawn), for which the “hERG current change (%, negative = inhibition) at 10uM” value turned out to be -19.1%.
For the compound `C/C(=N\NC(=O)c1nnn(-c2nonc2N)c1CSc1ccc(C)cc1)c1ccco1`, the “hERG current change (%, negative = inhibition) at 10uM” value is reported as -9.04%.
For the compound `COc1ccc(-n2nc(C(=O)NCC(=O)NCCCN3CCOCC3)c3ccccc3c2=O)cc1`, the “hERG current change (%, negative = inhibition) at 10uM” value is on record as 3.4%.
Consider `Cn1c(O)c(N=Nc2ccc(S(=O)(=O)N3CCOCC3)cc2)c(=O)n(C)c1=O`, for which the “hERG current change (%, negative = inhibition) at 10uM” value turned out to be 10.8%.
Turning to `COC(=O)C(C)Sc1nc2c(c(=O)[nH]c(=O)n2C)n1CCCc1ccccc1` (stereo not drawn), the “hERG current change (%, negative = inhibition) at 10uM” value is given as -72.2%.
In the case of `COc1ccc(C(=O)N2CCN(C)C(=O)[C@@H]2C)cc1OC1CCN(C(C)=O)CC1`, the “hERG current change (%, negative = inhibition) at 10uM” value was 12.6%.
For the compound `CCCCCOc1ccc(C)cc1CN(CCCl)CCCl.Cl`, the “hERG current change (%, negative = inhibition) at 10uM” value came to 13.1%.
`C#Cc1ccc([C@H]2C=C(C(=O)O)O[C@@H](OCc3ccc(CO)cc3)C2)cc1`: the “hERG current change (%, negative = inhibition) at 10uM” value was 9.26%.
Turning to `COc1ccc2c(c1)c(C(=O)N/N=C/c1ccc(OC)c(OC)c1)c(C)n2C`, the “hERG current change (%, negative = inhibition) at 10uM” value worked out at -39.2%.
The same measure for `COC(=O)c1sccc1NC(=O)C1CCCCC1C(=O)O` (stereo not drawn): 14.7%.
On to `CS(=O)(=O)c1ccc(C(=O)OCC(=O)NC(=O)C2CCCCC2)cc1[N+](=O)[O-]`, for which the “hERG current change (%, negative = inhibition) at 10uM” value was 28.1%.
For `O=C(CSc1ccccc1)Nc1nnc(C2CC2)s1`, the “hERG current change (%, negative = inhibition) at 10uM” value is on record as 16.9%.
To `CCOc1ccc(N2CC(C(=O)NC3CCCC3)CC2=O)cc1` (stereo not drawn) belongs 2.11%.
The same measure for `CC(=O)Nc1ccc2nc(CN3CCN(Cc4ccc(F)cc4)C(CCO)C3)ccc2c1` (stereo not drawn): -28.8%.
Turning to `COc1ccccc1C1CCN(Cc2ccc(Cl)cc2Cl)CC1`, the “hERG current change (%, negative = inhibition) at 10uM” value was 11.1%.
With `Cc1cc(=O)oc2c(C)c(OCC(=O)N3CCN(c4ccc(F)cc4)CC3)ccc12`, the “hERG current change (%, negative = inhibition) at 10uM” value was -65.9%.
As for `CCN(CC)CCn1c(OC)cc(=O)[nH]c1=O`, the “hERG current change (%, negative = inhibition) at 10uM” value was 17.6%.
For the compound `Cc1[nH]c2ccccc2c1C(=O)CN1CCSCC1`, the “hERG current change (%, negative = inhibition) at 10uM” value is 5.84%.
For the compound `Cc1cc(C)cc(NC(=S)Nc2ccccn2)c1`, the “hERG current change (%, negative = inhibition) at 10uM” value is on record as -8.14%.
The same measure for `O=C(CN1CC[n+]2c(-c3cccs3)csc21)c1ccc(Br)cc1.[Br-]`: -45.9%; for `Cc1cc(=O)n2nc(N3CCCC(C(=O)NCc4ccc(Cl)cc4)C3)sc2n1` (stereo not drawn): -71.7%; for `Cc1cc(NC(=O)c2cccc3c2C(=O)N(C2CCCCC2)C3)ccc1Br`: 13%.
For the compound `COCCn1nnnc1C(c1cccs1)N1CCN(c2nc3ccccc3s2)CC1` (stereo not drawn), the “hERG current change (%, negative = inhibition) at 10uM” value is -25.3%.
Take `Cc1ccc(N2CC(O)(c3cccs3)[N+]3=C2CCCC3)cc1.[Br-]` (stereo not drawn): the “hERG current change (%, negative = inhibition) at 10uM” value is recorded as -32.3%.
Take `COc1cc(OC)c(NC(=O)CCCn2c(=O)oc3ccccc32)cc1Cl`: the “hERG current change (%, negative = inhibition) at 10uM” value was 9.61%.
The same measure for `CCOC(=O)C1CCN(C(=O)COC(=O)c2oc3ccc(OC)cc3c2C)CC1`: -55.6%; for `CCOC(=O)N1CCN(Cc2nc3c(c(=O)[nH]c(=O)n3C)n2CCCc2ccccc2)CC1`: -37.5%; for `CC(=O)Nc1ccc(OCC(O)CN2CCN(c3ccc(C)c(Cl)c3)CC2)cc1` (stereo not drawn): -27.7%.
Consider `Cc1ccc(N=C(NO)c2nonc2N)cc1`, for which the “hERG current change (%, negative = inhibition) at 10uM” value is listed as 10.1%.
As for `CSc1cccc(CN2CCC(CCC(=O)NC3CC3)CC2)c1`, the “hERG current change (%, negative = inhibition) at 10uM” value is recorded as -62.6%.
For `Cn1c(SCC(=O)c2ccccc2)nnc1C1COc2ccccc2O1` (stereo not drawn), the “hERG current change (%, negative = inhibition) at 10uM” value is -11.9%.
For the compound `O=C1C(Cl)=C(Nc2cccc(O)c2)C(=O)N1Cc1ccccc1`, the “hERG current change (%, negative = inhibition) at 10uM” value is listed as -62.4%.
For the compound `N#Cc1ccc(C2=CC(=O)C[C@H](c3ccc4c(c3)OCO4)C2)cc1`, the “hERG current change (%, negative = inhibition) at 10uM” value is reported as -70%.
As for `Cc1ccc(C)c(NC(=S)N/N=C2\CCc3ccccc32)c1`, the “hERG current change (%, negative = inhibition) at 10uM” value came out at 9.03%.
